# From PubChem BioAssay (NCATS)
# Records with an inconclusive call do not appear. A number with no mark means an inactive call. Activity calls are given as the source filed them. Calls come from the whole dose curve; as a rule, active = well fitted inhibition curve with a large enough effect; inconclusive = small, poorly fitted or top-dose-only effect; inactive = flat fitted curve, though single readings scatter. Where a SMILES comes first, the peptide text is derived from it. [ ]: non-standard residue; d: D form. ξ: configuration not given here. ξTyr(βOH) = NC(C(=O)O)C(O)c1ccc(O)cc1
# Test: P-glycoprotein substrates identified in KB-8-5-11 adenocarcinoma cell line, qHTS therapeutic library screen (AID 1346987); note: nearly all actives have a fitted effect of over 65% in size
# Settings: KB-8-5-11 (P-gp overexpressing) viability, CellTiter-Glo, 72 h; series mostly up to 44.5 µM; activity change, negative = cytotoxicity: at the top concentration
# In short: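 Human cervical adenocarcinoma KB-8-5-11 cells, selected in colchicine to over-express P-gp and assayed without it, were exposed for 72 h to titrated compounds. An ATP-based luminescent viability signal gave AC50.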
# % is set by controls: 0 for no effect and ±100 for the full control effect.
Structure (SMILES),"activity change, negative = cytotoxicity",outcome
CC1CCC2(C)CCC3(C)C(=CCC4C5(C)CCC(O)C(C)(C(=O)O)C5CCC43C)C2C1C (stereo not drawn),7.94% [at 17.3 µM],–
c1ccc2c(Nc3nnc(-c4ccncc4)s3)cccc2c1,-12.4%,–
CC(C)C(O)(CO)CCO[C@@H]1O[C@H](CO[C@H]2OC[C@](O)(CO)[C@H]2O)[C@@H](O)[C@H](O)[C@H]1O (stereo partly drawn),–,inactive [at 17.3 µM]
O=C(Cc1ccc(Cl)cc1)Nc1cnccc1C(=O)O,–,inactive
C[C@]12CCC[C@](C)(C(=O)O)C1[C@@H](O)[C@@H](O)C13CC(CCC12)C(CO)(O[C@@H]1O[C@H](CO)[C@@H](O)[C@H](O)[C@H]1O)C3 (stereo partly drawn),–,inactive [at 17.3 µM]
CC1(CO)CCCC2(C)C1C(OC(=O)c1ccccc1)CC1C(=O)OCC12O (stereo not drawn),–,inactive
C[C@@H]1O[C@@H](O[C@H]2[C@H](OC(=O)[C@]34CCC(C)(C)C[C@H]3C3=CCC5[C@@]6(C)CC[C@H](O[C@@H]7O[C@H](CO[C@@H]8OC[C@H](O)[C@H](O)[C@H]8O[C@@H]8OC[C@@H](O)[C@H](O)[C@H]8O)[C@@H](O)[C@H](O)[C@H]7O)C(C)(C)C6CC[C@@]5(C)[C@]3(C)C[C@H]4O)O[C@H](CO)[C@@H](O)[C@@H]2O)[C@H](O[C@@H]2O[C@H](CO)[C@@H](O)[C@H](O)[C@H]2O)[C@H](O)[C@H]1O[C@@H]1OC[C@@H](O)[C@H](O[C@@H]2OC[C@@H](O)[C@H](O)[C@H]2O)[C@H]1O (stereo partly drawn),9.58% [at 5.11 µM],–
CC1=C(C)C(=O)OC(C(C)C2C(O)CC3C4C5OC5C5(O)CC(OC6OC(CO)C(OC7OC(C)C(O)C(O)C7O)C(O)C6O)CC(O)C5(C)C4CCC32C)C1 (stereo not drawn),0.543% [at 17.3 µM],–
CC(C)C1NC(=O)CNC(=O)C2CCCN2C(=O)C(Cc2c[nH]c3ccccc23)NC(=O)CNC(=O)C(C(O)c2ccc(O)cc2)NC(=O)CNC1=O (stereo not drawn) (cyclo(G[ξTyr(βOH)]GWPGV); configuration not given here),–,inactive [at 17.3 µM]
Cc1ccc(C)c(NC(=O)CNS(=O)(=O)c2ccc3[nH]c(=O)oc3c2)c1,3.66%,–
CC1(C)CC[C@]2(C(=O)O)CC[C@]3(C)C(=CCC4[C@@]5(C)CC[C@H](O[C@H]6O[C@H](C(=O)O)[C@@H](O)[C@H](O[C@@H]7O[C@H](CO)[C@H](O)[C@H](O)[C@H]7O)[C@H]6O)C(C)(C)C5CC[C@]43C)[C@@H]2C1 (stereo partly drawn),–,inactive [at 9.29 µM]
CC(=O)NC(Cc1ccccc1)C(=O)NC(C(=O)O)C(C)C (stereo not drawn) (Ac-Phe-Val-OH; configuration not given here),3.63%,–
C=C1CCC2C(C)(C)CC(=O)CC2(C)C1CCC(C)CCO (stereo not drawn),5.78%,–
C[C@@H]1C[C@@H](O)[C@@]23CO[C@]2(CO)CCC[C@@H]3[C@@]12C[C@@H](c1ccoc1)OC2=O,–,inactive
COc1ccc(NC(=O)c2ccc(-c3ccc(C(N)=O)cc3C)cc2)cc1N1CCN(C)CC1,–,inactive
C=Cc1ccc(O[C@@H]2O[C@H](CO[C@@H]3O[C@@H](C)[C@H](O)[C@@H](O)[C@H]3O)[C@@H](O)[C@H](O)[C@H]2O)cc1,–,inactive [at 17.3 µM]
CCC[C@H](N[C@@H](C)C(=O)N1[C@H](C(=O)O)C[C@@H]2CCCC[C@@H]21)C(=O)O,-6.94%,–
CC1OC(OC2C(OC3C(O[C@H]4CC[C@@]5(C)C(CC[C@]6(C)C5CC=C5C7CC(C)(C)CC(O)[C@]7(C)CC[C@]56C)C4(C)C)OC(C(=O)O)C(O)C3O)OCC(O)C2O)C(O)C(O)C1O (stereo partly drawn),–,inactive [at 9.29 µM]
O=C(OCC(O)CO[C@@H]1O[C@H](C(=O)O)[C@@H](O)[C@H](O)[C@H]1O)c1ccccc1 (stereo partly drawn),–,inactive

Structure (SMILES),"activity change, negative = cytotoxicity",outcome
CC1CCC23COC(=O)C2=CC(O)CC3C1(C)CCc1ccoc1 (stereo not drawn),-1.88%,–
CCCCS(=O)(=O)NC(Cc1ccc(OCCCCC2CCNCC2)cc1)C(=O)O (stereo not drawn),0.242%,–
CC1(C(=O)O)CCCC2(C)C3CC4C5CC3(CCC12)CC45C (stereo not drawn),1.72%,–
COc1cc(/C=C/C(=O)O[C@@H]2C[C@@](O)(C(=O)O)C[C@@H](O)[C@@H]2O)ccc1O,1.07%,–
C[C@]1(OC(=O)/C=C/c2ccccc2)C[C@@H](O)[C@]2(O)C=CO[C@@H](O[C@@H]3O[C@H](CO)[C@@H](O)[C@H](O)[C@H]3O)[C@@H]21,5.57% [at 17.3 µM],–
Cc1cc(O[C@@H]2O[C@H](COC(=O)CC(=O)O)[C@@H](O)[C@H](O)[C@H]2O)c(C(C)C)cc1O,-7.8% [at 17.3 µM],–
C[C@@H]1O[C@@H](O[C@H]2[C@H](O[C@H]3[C@H](O[C@H]4CC[C@@]5(C)C(CC[C@]6(C)C5CC=C5[C@@H]7CC(C)(C)C[C@@H](O)[C@]7(C)CC[C@]56C)[C@@]4(C)CO)O[C@H](C(=O)O)[C@@H](O)[C@@H]3O)O[C@H](C(=O)O)[C@H](O)[C@@H]2O)[C@H](O)[C@H](O)[C@H]1O (stereo partly drawn),–,inactive [at 9.29 µM]
CC(=O)OC(C)(C)/C=C/C(=O)[C@](C)(O)C1[C@H](O)C[C@@]2(C)[C@@H]3CC=C4[C@@H](C[C@H](O[C@@H]5O[C@H](CO)[C@@H](O)[C@H](O)[C@H]5O)C(=O)C4(C)C)[C@]3(C)C(=O)C[C@]12C (stereo partly drawn),–,inactive [at 17.3 µM]
O=C(O)c1ccnc2cc(-c3nc4ccccc4n3CCN3CCCCC3)sc12,5.43%,–
CC(=O)C1CCC(=O)N1Cc1ccccc1 (stereo not drawn),4.45%,–
COc1cc(O)cc(C)c1C(=O)O[C@H]1[C@@H](O)[C@@H](n2ccc(=O)[nH]c2=O)O[C@@H]1CO,–,inactive [at 17.3 µM]
CC(=O)O[C@H]1C[C@@]2(C)[C@@H](CC[C@H]3[C@@]4(C)C=CC(=O)[C@@H](C)[C@@H]4[C@H](OC(C)=O)C(=O)[C@@]32C)/C1=C(\CCC=C(C)C)C(=O)O,–,inactive [at 17.3 µM]
C/C=C1/CC2C(=O)Nc3cc(O)c(OC)cc3C(=O)N2C1 (stereo not drawn),–,inactive
CCCNCCOc1ccc(NC(=O)c2c[nH]c3c2C(=O)CCC3)cc1F,1.49%,–
COc1cc(Cc2cnc(N)nc2N)c(C(C)C)cc1OC,4.26%,–
O=C(O)c1ccncc1Nc1nn(CCN2CCC(F)(F)CC2)c2ccc(F)cc12,4.31%,–
COC(=O)C1=CO[C@@H](O[C@@H]2O[C@H](CO)[C@@H](O)[C@H](O)[C@H]2O)[C@@H]2C(C)CC(=O)[C@]12O (stereo partly drawn),2.76% [at 17.3 µM],–
COC(=O)C(CC1(O)c2ccccc2N2C(=O)C(C)(C)N(O)C21)n1cnc2ccccc2c1=O (stereo not drawn),–,inactive [at 17.3 µM]
CCCC(=O)Nc1cccc(NC(=O)c2ccccc2Br)c1,-10.6%,–
